Measurements from PubChem BioAssay (Tox21).
Several values for one entry are separate records, joined by “and”; a condition that tells them apart may be missing. Equal entries are not always repeated. Records with an inconclusive call do not appear. A call without a number means that no potency is given here. Some structures have more than one record in an assay (separate samples or runs), and their calls can disagree. Activity calls are given as the source filed them. The call rests on the fitted dose curve; in most records, active means well fitted cell-killing curve with a large enough effect in the repeat runs; inconclusive means weak or mixed curves; inactive means flat fitted curve, though single readings scatter.

Experiment: qHTS RealTime-Glo MT Cell Viability Assay in HepG2 cells - 16 hour (AID 1224885); further: nearly all actives have a fitted effect of over 50% in size
Settings: RealTime-Glo luminescence; series mostly up to 76.8 µM
From the text: U.S. Tox21 Program National Center for Advancing Translational Sciences [NCATS] NIH Chemical Genomics Center [NCGC] U.S. Environmental Protection Agency [EPA] National Institutes of Environmental Health Sciences [NIEHS] National Toxicology Program [NTP] U.S. Food and Drug Administration [FDA] Tox21 Assay Overview: Measure of cell viability is critical in the cell-base assay. Analysis of cell viability is necessary for the characterization of cell responses to cytotoxic drugs and environmental stress. A RealTime-Glo MT Cell Viability Assay to monitor cell viability in real time of continues cell culture during 40 hours of compound treatment was used to screen Tox21 10K library compounds in HepG2 cells. The RealTime-Glo MT Cell Viability Assay is a nonlytic, homogeneous, bioluminescent method to measure cell viability in real time using a simple, plate-based method. The assay involves adding NanoLuc luciferase and a cell-permeant prosubstrate to cells in culture. Viable cells reduce the proprietary prosubstrate to generate a substrate for NanoLuc luciferase. This substrate diffuses from cells into the surrounding culture medium, where it is rapidly used by the NanoLuc Enzyme to produce a luminescent signal. The signal correlates with the number of viable cells, making the assay well suited for cytotoxicity studies.
Tox21 Assay Protocol Summary: The mixture of HepG2 cell suspension and reagents were dispensed at 600cells/6 ul/well in 1536-well tissue culture treated black solid bottom plates using a Multidrop dispenser. After the assay plates were incubated at a 37 C/5% CO2 incubator for 5 hours, 23 nL of compounds dissolved in DMSO, positive and negative controls was transferred to the assay plate by a pintool work station. The plates were incubated at 37 C for 40 hours. The luminescence intensity were measured at 0h, 8h, 16h, 24h, 32h and 40h time points using ViewLux plate reader during compound treatment.
Potency means the concentration at half of the fitted maximal effect.

| SMILES | Potency |
| --- | --- |
| CON(C)C(=O)Nc1ccc(Br)c(Cl)c1 | inactive |
| Oc1ccc(Cc2ccc(O)cc2)cc1 | inactive |
| CCN(CCO)CCO | inactive |
| Cc1ccc(Cl)c(O)c1 | inactive |
| CC(C)(C)C(=O)C(Cl)Cl | inactive |
| C=CCC1(C(C)CC)C(=O)NC(=O)NC1=O (stereo not given) | inactive |
| CC(C)(N)Cc1ccc(Cl)cc1 | inactive |
| CC(C)(C)C(=O)Cl | inactive |
| N#CN | inactive |
| O=C(NC(=O)c1c(F)cccc1F)Nc1cc(Cl)c(F)c(Cl)c1F | inactive |
| O=C(O)CBr | inactive |
| CC(C)(C1CCC(O)CC1)C1CCC(O)CC1 (stereo not given) | inactive |
| O=C(O)C(F)(F)C(F)(F)C(F)(F)C(F)(F)C(F)(F)C(F)(F)F | inactive |
| CCN[C@@H](C)Cc1cccc(C(F)(F)F)c1 | inactive |
| O=C1C2CC=CCC2C(=O)N1SC(Cl)(Cl)Cl (stereo not given) | inactive and 42.9 µM (active) |
| COC(=O)[C@@H](N)CCCN/C(N)=N/[N+](=O)[O-] | inactive |
| ClC(Cl)(Cl)Cl | inactive |
| CCc1ccc(C2CCNCC2)cc1 | inactive |
| C[N+]1(C)CCCCC1 | inactive |
| CCC(C)(C#N)N=NC(C)(C#N)CC (stereo not given) | inactive |

| SMILES | Potency |
| --- | --- |
| OCC(Cl)CCl (stereo not given) | inactive |
| NCCOS(=O)(=O)O | inactive |
| C=C(Cl)CSC(=S)N(CC)CC | inactive |
| CCC1(CC)C(=O)C=CNC1=O | inactive |
| COC1=CC(=O)O[C@@H](/C=C/c2ccccc2)C1 | inactive |
| CC(O)CCl (stereo not given) | inactive |
| COc1ccc(CN2CCNCC2)c(OC)c1OC | inactive |
| Cn1c(N)nc2c3cccnc3ccc21 | inactive |
| O=C(O)C(Cl)Br (stereo not given) | inactive |
| CN(C)C(=O)Oc1cc(OC(=O)N(C)C)cc(C(O)CNC(C)(C)C)c1 (stereo not given) | inactive |
| O=C(CCl)NCO | inactive |
| C=CC(=O)OCCN(C)C | inactive |
| CCCCCCCCBr | inactive |
| Cc1cccc2sc3nncn3c12 | inactive |
| CN(CCO)CCO | inactive |
| COc1cc(CCN)cc(OC)c1OC | inactive |
| C[C@H](N)C(=O)c1ccccc1 | inactive |
| c1ccc2c(c1)CCNC2 | inactive |
| C=CCN1CC[C@]23CCCC[C@H]2[C@H]1Cc1ccc(O)cc13 | inactive |
| CCCCS(=O)(=O)Cl | inactive |
